Structures are written as SMILES. In all, about 39,000 compounds went through this assay and about 1,500 (3.8%) were called active. Shown is part of a subset that was picked to be rich in actives.

This experiment has as its system HSkMC (human skeletal muscle cells). Put plainly: cytotoxicity call (relative viability < 0.9). As to conditions: 10 µM.
On to `COc1ccc2c3c(n(c2c1)C)[C@H](CO)N(C[C@]13CN(Cc2cccc(c2)F)C1)C(=O)C1CCOCC1`, for which the cytotoxicity call was “inactive”.

Regarding `C[C@H](CO)N1C[C@H](C)[C@H](CN(C)C(=O)Cc2cccnc2)Oc2ncc(C#Cc3ccccc3F)cc2C1=O`, the cytotoxicity call was “inactive”.

`C[C@@H]1CN([C@H](C)CO)C(=O)c2cc(NC(=O)CCCN(C)C)ccc2O[C@@H]1CN(C)C(=O)NC1CCCCC1`: the cytotoxicity call was “inactive”.

For `C[C@@H]1CN([C@@H](C)CO)C(=O)Cc2cc(NC(=O)C3CCCCC3)ccc2O[C@H]1CN(C)S(C)(=O)=O`, the cytotoxicity call is “inactive”.

Take `CCS(=O)(=O)N1C[C@]2(CN(C2)C(=O)Nc2ccc3c(c2)OCO3)c2c(n(c3cc(ccc23)OC)C)[C@H]1CO`: the cytotoxicity call was “inactive”.

As for `COc1ccccc1CN(C)C[C@@H]1OCc2ccccc2-c2c(n(C)c3ccccc23)C(=O)N([C@@H](C)CO)C[C@H]1C`, the cytotoxicity call is “inactive”.

On to `CO[C@@H]1CN(C)C(=O)c2ccc(NS(=O)(=O)c3cccc(C)c3)cc2OC[C@@H](C)N(Cc2cc(F)ccc2F)C[C@H]1C`, for which the cytotoxicity call is “inactive”.

Consider `O=C(C[C@H]1C=C[C@@H](NC(=O)c2cccc(F)c2)[C@H](CO)O1)NCCN1CCCC1`, for which the cytotoxicity call is “inactive”.

`Cc1noc(C)c1NC(=O)N(C)C[C@H]1OCCCC[C@@H](C)Oc2ccc(NS(=O)(=O)c3ccc(F)cc3)cc2C(=O)N([C@@H](C)CO)C[C@@H]1C`: the cytotoxicity call is “inactive”.

As for `C[C@@H]1CCCCO[C@@H](CN(C)Cc2ccc(Cl)c(Cl)c2)[C@@H](C)CN([C@H](C)CO)C(=O)c2cc(NC(=O)Nc3ccccc3)ccc2O1`, the cytotoxicity call was “inactive”.

In the case of `C[C@@H]1CN([C@H](C)CO)C(=O)c2cc(NC(=O)Nc3ccc(C(F)(F)F)cc3)ccc2O[C@@H](C)CCCCO[C@H]1CN(C)S(=O)(=O)c1ccc(F)cc1`, the cytotoxicity call is “inactive”.

Regarding `C[C@@H]1CN([C@@H](C)CO)C(=O)c2cccc(NC(=O)NC3CCCCC3)c2O[C@@H]1CN(C)C(=O)Nc1ccc(C(F)(F)F)cc1`, the cytotoxicity call was “active”.

Take `O=C(CN1CCOCC1)NCC[C@@H]1CC[C@@H](NC(=O)c2ccccc2F)[C@H](CO)O1`: the cytotoxicity call was “inactive”.

Consider `CO[C@H]1/C=C\O[C@@]2(C)Oc3c(C)c(O)c4c(c3C2=O)[C@]2(C=C(NC(=O)/C(C)=C\C=C/[C@@H](C)[C@@H](O)[C@@H](C)[C@@H](O)[C@@H](C)[C@@H](OC(C)=O)[C@@H]1C)C4=O)OCC(=O)O2`, for which the cytotoxicity call is “active”.

Take `C=CC[C@@H](CC(=O)N[C@H](CO)Cc1ccccc1)C(=O)NC[C@H](OC(=O)[C@@H](CC=C)Cc1ccc(F)cc1)c1ccccc1`: the cytotoxicity call is “active”.

For the compound `COc1ccc(S(=O)(=O)Nc2cccc3c2O[C@H](CN(C)S(=O)(=O)c2cn(C)cn2)[C@@H](C)CN([C@@H](C)CO)C3=O)cc1`, the cytotoxicity call is “inactive”.

For `CC(CCC(=O)O)C1CCC2C3C(O)CC4CC(O)CCC4(C)C3CC(O)C12C` (stereo unspecified), the cytotoxicity call is “inactive”.

In the case of `C[C@H](CO)N1C[C@H](C)[C@@H](CN(C)CC2CCCCC2)Oc2c(NC(=O)c3ccc(-c4nccs4)cc3)cccc2C1=O`, the cytotoxicity call was “inactive”.

Consider `O=C(C[C@@H]1CC[C@H]2[C@@H](COC[C@H](O)CN2C(=O)c2cccnc2)O1)NCc1ccc(-c2ccccc2)cc1`, for which the cytotoxicity call is “inactive”.

For the compound `C[C@@H]1CCCCO[C@H](CN(C)C(=O)c2ccccc2)[C@@H](C)CN([C@@H](C)CO)C(=O)c2cc(NS(=O)(=O)c3cccs3)ccc2O1`, the cytotoxicity call is “inactive”.
